Bioassay records deposited in PubChem BioAssay by The Scripps Research Institute Molecular Screening Center.
GPR151 ag = activators of human GPR151. PathHunter beta-arrestin GPR151 cells, luminescence. AID 1508602. 650,000 compounds, 1% hits. Q8TDV0. activation, % at 11.2 µM; in the data active means activation above about 4.9%
MITF inh = blocks human microphthalmia-associated transcription factor; 650,000 compounds, 0.91% hits; AlphaScreen MITF homodimerization, bead proximity signal; O75030; inhibition, % at 2.6 µM; in the data active means inhibition above about 50%
TEAD-YAP inh = TEAD-YAP interaction inhibition; HEK-TIYL cells, TEAD-Gal4/YAP UAS-luciferase luminescence; inhibition, % at 9.12 µM; 640,000 compounds, 1.4% hits; AID 1259422; in the data active means inhibition above about 32%
FBW7 activator = human FBW7 E3 ligase activation, primary screen; AlphaScreen FBW7–phospho-cyclin E peptide binding, activator screen; normalized activity (activation), % at 26.1 µM; 650,000 compounds, 0.13% hits; in the data active means normalized activity above about 1.9%;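 further: purified mutant Fbw7 with reduced substrate affinity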
Target sequence (Q969H0 whole entry, looked up): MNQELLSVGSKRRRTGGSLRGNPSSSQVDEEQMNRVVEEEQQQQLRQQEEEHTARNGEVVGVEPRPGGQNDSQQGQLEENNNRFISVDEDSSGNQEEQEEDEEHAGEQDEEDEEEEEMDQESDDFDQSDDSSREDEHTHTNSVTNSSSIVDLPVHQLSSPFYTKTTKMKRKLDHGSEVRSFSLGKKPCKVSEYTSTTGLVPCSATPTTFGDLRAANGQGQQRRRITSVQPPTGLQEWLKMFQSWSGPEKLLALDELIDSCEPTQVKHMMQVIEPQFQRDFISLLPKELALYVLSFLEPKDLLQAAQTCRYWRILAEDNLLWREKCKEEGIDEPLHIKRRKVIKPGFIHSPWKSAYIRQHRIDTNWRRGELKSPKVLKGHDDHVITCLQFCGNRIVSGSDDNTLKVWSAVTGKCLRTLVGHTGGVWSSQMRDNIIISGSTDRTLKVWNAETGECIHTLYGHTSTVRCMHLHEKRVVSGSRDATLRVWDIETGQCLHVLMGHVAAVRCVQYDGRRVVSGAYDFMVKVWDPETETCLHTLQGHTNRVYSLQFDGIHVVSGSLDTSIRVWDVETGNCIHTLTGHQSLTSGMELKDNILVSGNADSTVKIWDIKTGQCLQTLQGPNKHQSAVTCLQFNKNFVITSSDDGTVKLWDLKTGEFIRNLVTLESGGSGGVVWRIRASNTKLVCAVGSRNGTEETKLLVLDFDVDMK
Large screens that a line does not name were inactive. Shown are actives, neighbours in structure and some others; about 3.5% of the full set was active somewhere.

COc1ccc(CNC(=O)N2CCC(c3nnc(C(C)C)o3)CC2)cc1OC	FBW7 activator 2.5
COc1ccc(CC(=O)Nc2cc(NC(=O)c3cccs3)ccc2C)cc1OC	TEAD-YAP inh 32
CC(CNC(=O)c1ccc2c(c1)CC(c1nc3ccc(-c4ccnc(N)n4)cc3[nH]1)CO2)c1cccs1 (stereo unspecified)	TEAD-YAP inh 45, FBW7 activator 2.7
CCc1ccc(CCC(=O)Nc2ncc(Cc3ccccc3F)s2)o1	none
CCc1ccc(CN2CCc3nnc(CCNC(=O)C4CCC4)n3CC2)o1	none
Cc1ccnc(NC(c2ccc(N(C)C)cc2)c2ccc3cccnc3c2O)c1 (stereo unspecified)	MITF inh 60
O=C(NCCOc1ccccc1)C(=O)NCc1ccco1	TEAD-YAP inh 48
Cc1ccc(S(=O)(=O)N(C)c2ccc(C(=O)N3C(C)CCCC3C)cc2)cc1 (stereo unspecified)	TEAD-YAP inh 48
COC(=O)C1=CNC=C(C(=O)OC)C1c1ccc(Cl)c([N+](=O)[O-])c1	none
O=C(Oc1ccc(/C=C/c2ccncc2)cc1)c1ccncc1	TEAD-YAP inh 48
O=C(Cn1cnc2ccccc21)NCc1cccc(Oc2ccc(F)cc2)c1	TEAD-YAP inh 62
CC(=O)c1c(C)[nH]c(C(=O)Nc2nc(C)cs2)c1C	TEAD-YAP inh 54
COc1cccc(-c2nnc(SCC(=O)Nc3ccccc3OC)n2-n2cccc2)c1	TEAD-YAP inh 50.0
CCn1c(CN2CCN(c3ccc(F)cc3)CC2)nc2c1c(=O)n(C)c(=O)n2C	none
CC1CCCC(C)N1S(=O)(=O)c1ccc(S(=O)(=O)N(C)C)cc1 (stereo unspecified)	none
CCOC(=O)C1(CCSC)NC(c2cccs2)C2C(=O)N(CC)C(=O)C21 (stereo unspecified)	TEAD-YAP inh 32
COc1cc(C(=O)NN=C2CCC(c3ccccc3)CC2)cc(OC)c1OC (stereo unspecified)	TEAD-YAP inh 60.6
CCCCN(CC)C(=O)CSc1nc2c(sc(=S)n2-c2cc(Cl)ccc2OC)c(=O)[nH]1	none
COc1ccc2nc(NC(=O)CSc3nnc4c5ccccc5n(CCc5ccccc5)c4n3)sc2c1	none
Cn1nc(CC(=O)Nc2ccccc2Br)c2ccccc2c1=O	none
COc1ccc(CN(C)C(=O)CN2c3cccc4cccc(c34)S2(=O)=O)cc1	none
CCc1ccc(NC(=O)COC(=O)c2cc(=O)c3cc(F)ccc3o2)cc1	FBW7 activator 2.8
Cc1ccc(S(=O)(=O)/N=C2/C=C(Sc3ncn[nH]3)C(=O)c3ccccc32)cc1	TEAD-YAP inh 98.1
N[C@@H](Cc1ccccc1)c1nc2ccc(-c3ccncc3)cc2c(=O)[nH]1	TEAD-YAP inh 61.0
O=C(Oc1ccccc1)N1CCN2C(=O)[C@@H]3CSCN3C(=O)[C@H]2C1	none
Cc1ccnc(NC(=O)COc2ccc(Br)cc2Cl)c1	TEAD-YAP inh 93
COc1cc(CNc2ccc3ncc(-c4cccc(N(C)C)c4)n3n2)cc(OC)c1OC	TEAD-YAP inh 50
Cc1ccc(S(=O)(=O)N/N=C/c2ccccc2O)cc1	none
COc1ccc(C2=CC(c3cc(OC)c(OC)c(OC)c3)n3ncnc3N2)cc1 (stereo unspecified)	TEAD-YAP inh 63
COc1cc2nc(CN3CCCCCCC3)[nH]c(=O)c2cc1OC	none
Cc1ccc2oc(-c3ccc(N4CCC(C)CC4)c([N+](=O)[O-])c3)nc2c1	TEAD-YAP inh 93.1
Cc1cccc(C(=O)OCC(=O)c2c(N)n(C)c(=O)n(C)c2=O)c1O	none
CCNc1nc(NCCc2ccc(O)cc2)c2ncn(-c3ccsc3)c2n1	none
FC(F)(F)c1cccc(Cc2n[nH]c(=S)n2-c2ccccc2)c1	none
O=C(COc1ccccc1)N1CCN(c2ccc(Nc3ccncc3)nn2)CC1	FBW7 activator 2.0
CN(C)S(=O)(=O)c1ccc(NC(=O)CN2CCCC2)cc1	none
C=CCNC(=O)c1ccc(OCC(=O)C2CC2)cc1	none
O=C(Nc1nc2ccccc2s1)c1ccccc1	TEAD-YAP inh 32
N#CC1(C(=O)Nc2ccc(Cl)c(Cl)c2)CC1	none
CC(=O)OC1c2cc(C)ccc2NC(c2ccccc2)C1(C)C (stereo unspecified)	TEAD-YAP inh 63
COc1cc([N+](=O)[O-])ccc1N/C=C/C(=O)c1ccccc1	TEAD-YAP inh 71
CCC(C)(C)C1CCC(NC(=O)C(=O)Nc2ccc(OC)cc2)CC1 (stereo unspecified)	none
O=C(CSc1nc(-c2ccccc2)cc(=O)[nH]1)Nc1nncs1	none
COc1ccc(C(=O)Nn2c(SCC(=O)NC3CCCC3)nc3ccccc3c2=O)cc1	TEAD-YAP inh 79
c1ccc(Nc2nc(NCc3nc4ccccc4[nH]3)c3ncn(-c4ccccc4)c3n2)cc1	TEAD-YAP inh 34
COc1ccc(N2C(=O)C3C(c4cccc(Br)c4)OC4(C(=O)c5ccccc5C4=O)C3C2=O)cc1 (stereo unspecified)	MITF inh 81
CC(=O)N1CCN(C(=S)Nc2ccc(F)cc2)CC1	none
CCOC(=O)C1=C(C)N=c2s/c(=C/c3cc(Cl)ccc3O)c(=O)n2C1c1ccc(N(C)C)cc1 (stereo unspecified)	none
